High-throughput results deposited in PubChem BioAssay by several laboratories.
CHT inh = human CHT choline transport inhibition | 310,000 compounds, 0.86% hits | CHT-expressing cells, membrane potential dye, choline response; hits give low values | B-score at 10 µM;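 active = B-score over 3 SD under the library average, and starting fluorescence ratio not unusually high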;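 also: choline stimulus applied at its EC90 after an EC20 pre-addition; B-score computed on integrated fluorescence ratio after choline addition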
Target sequence (Q9GZV3 whole entry, looked up): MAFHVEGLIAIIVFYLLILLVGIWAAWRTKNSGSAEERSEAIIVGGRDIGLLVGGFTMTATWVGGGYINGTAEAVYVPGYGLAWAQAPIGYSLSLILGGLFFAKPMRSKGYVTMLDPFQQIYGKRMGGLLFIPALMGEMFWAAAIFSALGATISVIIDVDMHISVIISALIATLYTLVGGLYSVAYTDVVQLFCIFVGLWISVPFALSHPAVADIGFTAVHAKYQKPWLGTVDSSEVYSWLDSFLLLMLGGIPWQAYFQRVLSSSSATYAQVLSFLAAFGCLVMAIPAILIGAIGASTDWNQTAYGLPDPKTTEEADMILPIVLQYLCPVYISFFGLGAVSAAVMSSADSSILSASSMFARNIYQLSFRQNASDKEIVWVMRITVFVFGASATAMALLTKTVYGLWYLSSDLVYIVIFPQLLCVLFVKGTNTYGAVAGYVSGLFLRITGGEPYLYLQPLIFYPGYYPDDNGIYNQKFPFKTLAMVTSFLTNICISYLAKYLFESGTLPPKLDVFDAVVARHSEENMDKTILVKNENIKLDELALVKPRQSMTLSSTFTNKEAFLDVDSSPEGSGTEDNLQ
PREPL inhibitor = inhibits the human prolyl oligopeptidase-like enzyme | recombinant PREPL, fluorescence polarization activity-based probe | Q4J6C6 | 320,000 compounds, 0.68% hits | inhibition, % at 5.96 µM; in the data active = inhibition above about 43%
ALR inh = human ALR oxidase inhibition via reduced H2O2; purified ALR, DTT oxidation, H2O2 HRP-luminol luminescence; inhibition, % (no concentration beside the values); 290,000 compounds, 3.8% hits; AID 485317;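 active = mean replicate inhibition above about 79%, with every replicate also reaching it, limit read from the data; inconclusive = only one of the two criteria met; inactive = mean below limit and not every replicate reaching it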
CHT PAM = human CHT allosteric activation; B-score at 10 µM; 310,000 compounds, 0.49% hits; CHT-expressing cells, membrane potential dye, choline EC20; hits give high values; LV-AA mutant CHT in HEK293 cells; Q9GZV3;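 active = initial fluorescence not abnormally high and integrated response B-score, plate-corrected, over 3 SD above library mean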
AI-2 QS modul = Vibrio harveyi AI-2 quorum sensing modulation | activity change, % at 7.5 µM | AID 2094 | 300,000 compounds, 0.4% hits | Vibrio harveyi JMH597 AI-2 luminescence/OD600 ratio, 9 h; hits give low values; strain lacks LuxN and CqsS sensors; 0 = neutral-control median; in the data active = activity change below about -75%, passing the limit was not always enough; inconclusive = no clear call, values can overlap the other calls;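 also: luminescence divided by OD600 gain over 9 h not by final OD600 alone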
CHT block conf = human CHT inhibition, confirmatory screen; AID 493221; shares compounds with CHT inh; 2,400 compounds, 70% hits; CHT-expressing cells, choline membrane potential dye; LV-to-AA substituted CHT, HEK293 cells; CHT activity remaining % of control (hits give low values), % at 10 µM;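 active = choline transporter activity left, mean of duplicates at 10 µM, below buffer-only control mean minus 3 SD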;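 also: depolarization triggered by choline at its EC90 following an EC20 pre-addition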
HEK293 CHT ctr = counter-screen for CHT inhibitors: effect in parental HEK293 cells; membrane potential dye, choline response; active = decrease or increase beyond buffer ±3SD; 2,400 compounds, 4% hits; membrane potential ratio readout (active if shifted either direction beyond buffer ±3SD; no single direction) at 10 µM; AID 493222; shares compounds with CHT inh;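 also: parental cells lack the transporter so any hit is non-specific; ratio is peak minus trough fluorescence over baseline after EC90 choline challenge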
Large screens that a line does not name were inactive (follow-up assays come after a bar, where shown). Compounds with a hit are over-represented: about 5% of the library has one in this group of screens.

O=C(NN1C(=O)/C(=C/c2ccc(O)c([N+](=O)[O-])c2)SC1=S)c1ccccc1Cl	CHT inh -5.4 | CHT block conf inactive | HEK293 CHT ctr inactive
COc1cccc(CC2(CO)CCN(S(=O)(=O)c3ccc(OC)cc3OC)CC2)c1	none (no result: ALR inh)
O=C(NCc1cn2ccsc2n1)c1cccs1	CHT inh -5.07 | CHT block conf inactive | HEK293 CHT ctr inactive
CC(C)[C@@H](C(=O)NCc1ccco1)N1C(=O)N2CCc3c([nH]c4ccccc34)[C@@]2(C)C1=O	none (no result: ALR inh)
O=C(Nc1ccc(Cl)cn1)C1CCCN(c2ncnc3c2nc2n3CCCCC2)C1 (stereo unspecified)	CHT inh -6 | CHT block conf 31.8% | HEK293 CHT ctr inactive
C#CC[N+]1(CC#Cc2ccccc2)CCCCC1	CHT inh -9.64 | CHT block conf inactive | HEK293 CHT ctr inactive
O=C1CSC(c2ccc3c(c2)OCO3)N1c1ccc(Oc2ccccc2)cc1 (stereo unspecified)	none (no result: ALR inh)
Cn1c(SCC(=O)N2CCN(c3ccccc3)CC2)nnc1-c1ccccc1	CHT inh -5.3 | CHT block conf 62% | HEK293 CHT ctr inactive
O=C(c1ccc(CN2CCc3ccccc3C2)cc1)N1CCN(c2ccc(F)cc2)CC1	CHT inh -5 | CHT block conf inactive | HEK293 CHT ctr inactive
C#CC[N+]1(CC#Cc2cccc(C)c2)CCCCC1	CHT inh -6.75 | CHT block conf 38.9% | HEK293 CHT ctr inactive
O=C(C[n+]1cc2ccccc2c2ccccc21)c1ccccc1	none
CCCN1C2=NCCCN2c2ccccc21	none
CCOC(=O)c1cc(CC)sc1NC(=O)COc1ccc2c(C)cc(=O)oc2c1	CHT inh -7.3 (no result: ALR inh) | CHT block conf inactive | HEK293 CHT ctr inactive
CCCCCc1ccc(OCCOCCn2c[n+](C)c3ccccc32)c(CCCCC)c1	none (no result: CHT inh, PREPL inhibitor, ALR inh, CHT PAM)
Cc1ccc(Nc2nnc(-c3ccc(N4CCOCC4)c([N+](=O)[O-])c3)c3ccccc23)cc1	CHT inh -5.4 | CHT block conf 59% | HEK293 CHT ctr inactive
CC(C)n1c(=S)[nH]c2cc(Cl)ccc21	CHT inh -6.88 | CHT block conf 51.8% | HEK293 CHT ctr inactive
O=C(CCCSc1ccccc1)Nc1ccc(Cl)c(S(=O)(=O)N2CCOCC2)c1	none (no result: CHT inh, ALR inh, CHT PAM, AI-2 QS modul)
O=C(CSc1nc2ccccc2c(=O)n1C1CC1)NCc1ccccc1	CHT inh -5.1 | CHT block conf 67% | HEK293 CHT ctr inactive
CCCc1cc(-c2n[nH]c(=S)n2CC)cs1	none
COc1ncnc(-c2ccccc2)c1-c1ccccc1	none
CC(C)C(C)N(Cc1ccc(C(=O)O)cc1)C(=O)c1ccc2ccccc2n1 (stereo unspecified)	none
Cn1cnnc1Sc1ccc(C(=O)NCCC(c2ccccc2)c2ccccc2)cc1[N+](=O)[O-]	CHT inh -10 | CHT block conf 32% | HEK293 CHT ctr inactive
CCCn1c(C)cc(=O)c2cc(NC(=O)c3ccccn3)ccc21	CHT inh -5.1 | CHT block conf 53% | HEK293 CHT ctr 2.8
OCCC1CN(C2CCN(c3ccccc3F)CC2)CCN1Cc1ccccc1 (stereo unspecified)	none (no result: ALR inh)
O=c1cc(CNc2ccc(Br)cc2)nc2sccn12	CHT inh -5.4 | CHT block conf 59.2% | HEK293 CHT ctr inactive
Cc1ccc(-c2csc3ncn(CC#N)c(=O)c23)cc1	CHT inh -5.6 | CHT block conf 50% | HEK293 CHT ctr inactive
COc1ccc(CC(=O)NCc2cn3ccsc3n2)cc1	none
CCOc1cccc(CNCCSc2nnnn2C)c1	none (no result: ALR inh)
O=[N+]([O-])c1cc(-c2ncccn2)c([N+](=O)[O-])s1	CHT inh -6.3, ALR inh 98 | CHT block conf 48% | HEK293 CHT ctr inactive
COc1cccc(C2=NOC(C(=O)NCc3ccc(F)cc3)C2)c1 (stereo unspecified)	CHT inh -5.12 | CHT block conf 66.1% | HEK293 CHT ctr inactive
COc1ccc(Cl)cc1NC(=O)C1CCCN(c2ncnc3c2nc2n3CCCCC2)C1 (stereo unspecified)	CHT inh -5.19 | CHT block conf 57.5% | HEK293 CHT ctr inactive
CCCC(=O)Nc1c2c(nn1-c1ccc(C)cc1)CS(=O)(=O)C2	CHT inh -6.1 | CHT block conf inactive | HEK293 CHT ctr inactive
Nc1ccccc1SCC(=O)Nc1nccs1	none
CCOC(=O)C1CCCN(C(=O)COC(=O)c2cccs2)C1 (stereo unspecified)	none (no result: CHT inh, CHT PAM, AI-2 QS modul)
CCOC(=O)c1c(N)ssc1=S	CHT inh -11 | CHT block conf 17% | HEK293 CHT ctr inactive
OCOCCCn1c(C2CCCN2c2nc(-c3ccc(F)cc3)cs2)nc2cc(Cl)c(N3CCCCC3)cc21 (stereo unspecified)	none
CCCCn1c(-c2csc(CCC)c2)n[nH]c1=S	CHT inh -5.6 | CHT block conf inactive | HEK293 CHT ctr inactive
Cc1noc(C)c1C(=O)Nc1cccc(S(=O)(=O)N2CCCCC2)c1	none (no result: CHT inh, CHT PAM, AI-2 QS modul)
C/C(=N\NC(=O)c1nn(C)cc1Cl)c1ccncc1	none
Cc1ccc2nccc(C(=O)N3CCCC(N4CCN(c5ccc(F)cc5)CC4)C3)c2c1 (stereo unspecified)	none
O=C(O)c1ccc(N2C(=O)CSC2=S)cc1	CHT inh -6.4 | CHT block conf 69% | HEK293 CHT ctr inactive
CC(C)n1c(O)c(/C=C2\C=Nc3ccccc32)sc1=Nc1ccccc1	none (no result: ALR inh)
COc1ccc(-c2n[nH]c(=S)n2-c2ccc(C)cc2C)cc1	none
O=C(OCCCOc1ccc(F)cc1)c1ccc(O)cc1O	CHT inh -6 | CHT block conf 48.8% | HEK293 CHT ctr inactive
CC(CC1C(C#N)=C(N)SC(N)=C1C#N)c1ccccc1 (stereo unspecified)	CHT inh -5.3 | CHT block conf inactive | HEK293 CHT ctr inactive
CCn1c(=O)c(=O)n(CC)c2cc(S(=O)(=O)Nc3cc(C)ccc3C)ccc21	none
CCOC(=O)c1c(C)c(C(=O)N2CCc3ccccc3C2)c(C)n1CC	CHT inh -5.8 | CHT block conf 39% | HEK293 CHT ctr inactive
CCCCCc1ccc(OCCC[n+]2ccccc2)c(CCCCC)c1	CHT inh -15 | CHT block conf -5.5% | HEK293 CHT ctr inactive
CCCNC(=O)c1c(C)cc(=O)oc1C	none
Cc1cccc(C)c1OCC(=O)Nc1ccc2c(c1)C(=O)NC2=O	none
